Assay [1] can be described thus: CEETOX_H295R_MTT_cell_viability: Viability Assessment in the CeeTox HT-H295R MTT Assay (AID 2283718; active = hit-call score of the fitted dose curve at least 0.9, where 1 is the maximum; inactive = score below 0.9;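 as to AC50: curve fitted both ways so AC50 may mark viability loss or gain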). Summed up: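 MTT reduction (0.5 mg/ml, 4 h at 37 C; absorbance at 570 and 650 nm) gave viability as background-corrected percent change versus controls. H295R cells had 48 h forskolin (10 uM) prestimulation, then 48 h chemical exposure at 0.1% DMSO.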
Assay [2] in a line: ACEA_AR_agonist_AUC_viability: ACEA Biosciences xCELLigence Real-Time Cell Analysis on Androgen Receptor Agonism for Viability (AID 2283775).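 As to AC50: viability read 80 hours after compound addition.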 Summed up: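 Real-time impedance tracking of 22Rv1 growth, readings every 5 min for 5 h then hourly; area-under-curve viability endpoint at 80 hours, relative to DMSO. Compounds at eight concentrations, 1:4 steps, top 100 uM, n = 2.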
Assay [3] is described as follows: ACEA_ER_AUC_viability: ACEA Biosciences xCELLigence Real-Time Cell Analysis on Estrogen Receptor Agonism for Viability (AID 2283782).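 Also: continuous compound exposure with impedance area under curve over 80 h; hit means loss of impedance signal meaning reduced cell growth or viability.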 In a few lines:
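T-47D; phenol red-free RPMI1640 + 10% CS-FBS; 8 conc., 1:4 serial, max 100 uM final, ≤0.5% DMSO; n = 2; continuous exposure; impedance monitored to 80 h post-dose; AUC vs DMSO.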

Assay [4] can be described thus: STM_H9_OrnCyssISnorm_ratio: Stemina devTOX quickPredict H9 human embryonic stem cell (hESC)-based Assay for Ornithine (ORN):Cystine (CYSS) Ratio (AID 2283714). Summed up: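 Steps: H9 hESCs in pluripotent state dosed 72h, medium plus compound renewed every 24h; conditioned medium from the final 24h deproteinized in 40% acetonitrile; ORN and CYSS quantified by UPLC-HRMS with C13 spike-ins; ratio relative to vehicle.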

A short description of assay [5]: ACEA_AR_antagonist_AUC_viability: ACEA Biosciences xCELLigence Real-Time Cell Analysis on Androgen Receptor Antagonism for Viability (AID 2283776).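 Also: 22Rv1 human prostate cancer cells growing on impedance electrode plates; hits lower the growth signal relative to DMSO meaning cytotoxicity.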 Summed up:
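22Rv1 prostate cells, continuous dosing up to 100 uM final (0.5% DMSO max), duplicate plates. Growth measured by impedance; AUC at 80 h, loss of signal vs DMSO.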

Assay [6] in a line: STM_H9_CystineISnorm_perc: Stemina devTOX quickPredict H9 human embryonic stem cell (hESC)-based Assay for Cystine (CYSS) Metabolite Biomarker, Normalized (AID 2283713; active = hit-call score of the fitted dose curve at least 0.9, where 1 is the maximum; inactive = score below 0.9). In a few lines: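 Undifferentiated H9 hESCs exposed 72 h, compound and media replaced every 24 h; final 24-h media analysed by UPLC-HRMS. Cystine normalized to C13 spike-in standard and median 0.1% DMSO control.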

A short description of assay [7]: STM_H9_NormalizedViability: Cytotoxicity Assessment at 120 hours in the Stemina devTOX quickPredict H9 human embryonic stem cell (hESC)-based Assay (AID 2283784). In a few lines:
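Pluripotent H9 hESCs were exposed, with chemical and media replaced every 24 h. Viability was read by CellTiter-Fluor fluorescence, background-corrected and normalized to the 0.1% DMSO neutral control per plate. Loss of signal was fitted.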

Assay [8] is described as follows: Tanguay_ZF_120hpf_ActivityScore_legacy: (Legacy) Oregon State University Tanguay Lab 120 Hour Post-fertilization zebrafish Assay Score for Activity (AID 2283742).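 As to AC50: dechorionated Tropical 5D wild-type zebrafish embryos held singly per well; static exposure from 6 hpf until 120 hpf at 28 °C.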 In a few lines:
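Embryos are staged, enzymatically dechorionated at 4 hpf, placed individually at 6 hpf, then held in test chemical (0.64% DMSO) at 28C until 120 hpf. Mortality and malformations are scored by brightfield, with non-mortality endpoints skipped for dead embryos.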

For assay [9], the target named is zebrafish Estrogen Receptor (ESR1), esr1 (gene 259252) (UniProt P57717). The assay can be described thus: ATG_zfER1_XSP1: Attagene TRANS-FACTORIAL Multi-Species (XSP1) HepG2 Assay for zebrafish Estrogen Receptor (ESR1) (AID 2283772). In a few lines:
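Exogenous chimeric receptor-GAL4 activity is measured in transiently transfected human HepG2 liver cells after 24 h compound exposure. Reporter transcripts are detected by RT-PCR and fluorescent capillary electrophoresis, analysed for signal gain relative to DMSO.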

The subject of assay [10] is frog Estrogen Receptor (ESR2), gene 100174814. Description: ATG_frER2_XSP1: Attagene TRANS-FACTORIAL Multi-Species (XSP1) HepG2 Assay for frog Estrogen Receptor (ESR2) (AID 2283774). In a few lines: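 Transactivation of an exogenous receptor-Gal4 fusion is tracked in transfected HepG2 cells via induced reporter transcript levels. After 24 h treatment, RT-PCR with capillary electrophoresis quantifies signal gain over DMSO.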

For assay [11], the system named is frog Estrogen Receptor (ESR1), gene 398734. Description: ATG_frER1_XSP1: Attagene TRANS-FACTORIAL Multi-Species (XSP1) HepG2 Assay for frog Estrogen Receptor (ESR1) (AID 2283777). Summed up:
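Human hepatoma HepG2 cells carried transiently transfected multiplexed Gal4-driven reporters and were exposed to test chemicals for 24 hours. Transcripts were quantified by fluorescent RT-PCR with capillary electrophoresis, referenced to DMSO.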

The target in assay [12] is chicken Estrogen Receptor (ESR1), ESR1 (gene 396099) (UniProt P06212). The assay can be described thus: ATG_chERa_XSP1: Attagene TRANS-FACTORIAL Multi-Species (XSP1) HepG2 Assay for chicken Estrogen Receptor (ESR1) (AID 2283779). In a few lines: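 Human liver HepG2, transient MRTU transfection (NR-Gal4 chimeras, GAL4-UAS reporters); 24 h compound exposure; 3 nM 6-alpha-fluorotestosterone in medium. Total RNA → RT-PCR → 6-FAM primer extension → HpaI → CE. Positive direction vs DMSO baseline.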
Sequence of chicken Estrogen Receptor (ESR1), ESR1 (gene 396099) (P06212 whole entry, looked up, the tested form may be a part): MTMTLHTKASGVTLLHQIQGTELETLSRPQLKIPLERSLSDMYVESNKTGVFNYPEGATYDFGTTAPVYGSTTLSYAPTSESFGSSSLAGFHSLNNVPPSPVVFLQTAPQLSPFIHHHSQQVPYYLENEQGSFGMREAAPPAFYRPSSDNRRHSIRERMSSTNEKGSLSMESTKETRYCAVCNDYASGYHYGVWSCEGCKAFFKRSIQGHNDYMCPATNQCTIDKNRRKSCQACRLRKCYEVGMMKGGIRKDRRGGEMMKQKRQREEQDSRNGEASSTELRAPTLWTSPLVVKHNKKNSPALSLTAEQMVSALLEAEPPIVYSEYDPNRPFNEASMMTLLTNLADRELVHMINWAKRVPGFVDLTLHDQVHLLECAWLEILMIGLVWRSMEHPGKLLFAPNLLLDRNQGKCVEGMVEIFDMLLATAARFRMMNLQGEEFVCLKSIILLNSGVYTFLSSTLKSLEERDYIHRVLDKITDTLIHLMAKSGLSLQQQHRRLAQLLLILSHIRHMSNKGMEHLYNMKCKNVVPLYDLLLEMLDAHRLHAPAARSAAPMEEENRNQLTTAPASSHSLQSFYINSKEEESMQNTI

The subject of assay [13] is turtle Estrogen Receptor (ESR1), gene 101933533. The assay can be described thus: ATG_trERa_XSP1: Attagene TRANS-FACTORIAL Multi-Species (XSP1) HepG2 Assay for turtle Estrogen Receptor (ESR1) (AID 2283781). In a few lines:
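Activity was taken as gain of reporter transcript over DMSO controls. HepG2 cells carrying GAL4-UAS-driven reporters were exposed for 24 h before RNA was extracted and reporter sequences were measured by fluorescence after capillary separation.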

Assay [14] is described as follows: ATG_M_06_XSP1: Attagene TRANS-FACTORIAL Multi-Species (XSP1) HepG2 Assay for M06 Transcription Factor (Internal Marker) (AID 2283790). In a few lines: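 Transfected HepG2 multi-reporter system treated 24 h in the presence of 3 nM 6-alpha-fluorotestosterone. The M06 internal marker transcript was quantified by RT-PCR with capillary electrophoresis as a background control, and gain of signal was scored versus DMSO.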

Assay [15] in a line: ATG_M_61_XSP1: Attagene TRANS-FACTORIAL Multi-Species (XSP1) HepG2 Assay for M61 Transcription Factor (Internal Marker) (AID 2283797). In a few lines: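 HepG2 cells transiently transfected with multiplexed GAL4-driven reporter units, dosed 24 h with 3 nM 6-alpha-fluorotestosterone present. Reporter mRNA quantified by RT-PCR, 6-FAM labelling, HpaI digestion and capillary electrophoresis; internal-marker background control, gain of signal versus DMSO.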

The next assay addresses AR (gene 367) (UniProt P10275). The assay can be described thus: ACEA_AR_antagonist_80hr: ACEA Biosciences xCELLigence Real-Time Cell Analysis on Androgen Receptor Antagonism for Proliferation (AID 2283787).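 Also: 22Rv1 human prostate cancer cells with growth followed by electrical impedance; hits lower the impedance growth signal relative to DMSO.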 In a few lines: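 Growth-kinetic antagonist readout in 22Rv1 cells, taken 80 h after continuous compound exposure. Activity fitted as signal loss relative to DMSO negative control.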

For assay [16], the system named is zebrafish Androgen Receptor (AR), gene 100005148. Description: ATG_zfAR_XSP1: Attagene TRANS-FACTORIAL Multi-Species (XSP1) HepG2 Assay for zebrafish Androgen Receptor (AR) (AID 2283771). In a few lines:
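HepG2 cells were transiently transfected with a zebrafish AR-GAL4 reporter system and partially stimulated with 3 nM 6-alpha-fluorotestosterone. Reporter mRNA was measured after 24 h dosing by RT-PCR with capillary electrophoresis, and gain-of-signal was fitted relative to DMSO.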

Assay [17] concerns zebrafish Estrogen Receptor (ESR2B), gene 317733. Description: ATG_zfER2b_XSP1: Attagene TRANS-FACTORIAL Multi-Species (XSP1) HepG2 Assay for zebrafish Estrogen Receptor (ESR2B) (AID 2283773). In a few lines:
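Gain-of-signal endpoint relative to DMSO: reporter transcript levels quantified by RT-PCR and capillary electrophoresis after 24 h compound exposure of HepG2 cells expressing a zebrafish ER2b-Gal4 chimera.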

These results are taken from PubChem BioAssay (EPA / NIEHS).

Records with an inconclusive call do not appear. The source holds several records for some structures; these can differ, active in one and inactive in another. Active and inactive are the calls of the source. The calls were made as follows, unless noted: active = hit-call score of the fitted dose curve at least 0.9, where 1 is the maximum; inconclusive = response in the unintended direction; inactive = score below 0.9.

Broadly, the AC50 is the midpoint of the concentration-response curve, whichever way the signal moves.

Sequence of zebrafish Estrogen Receptor (ESR1), esr1 (gene 259252) (P57717 whole entry, looked up, the tested form may be a part): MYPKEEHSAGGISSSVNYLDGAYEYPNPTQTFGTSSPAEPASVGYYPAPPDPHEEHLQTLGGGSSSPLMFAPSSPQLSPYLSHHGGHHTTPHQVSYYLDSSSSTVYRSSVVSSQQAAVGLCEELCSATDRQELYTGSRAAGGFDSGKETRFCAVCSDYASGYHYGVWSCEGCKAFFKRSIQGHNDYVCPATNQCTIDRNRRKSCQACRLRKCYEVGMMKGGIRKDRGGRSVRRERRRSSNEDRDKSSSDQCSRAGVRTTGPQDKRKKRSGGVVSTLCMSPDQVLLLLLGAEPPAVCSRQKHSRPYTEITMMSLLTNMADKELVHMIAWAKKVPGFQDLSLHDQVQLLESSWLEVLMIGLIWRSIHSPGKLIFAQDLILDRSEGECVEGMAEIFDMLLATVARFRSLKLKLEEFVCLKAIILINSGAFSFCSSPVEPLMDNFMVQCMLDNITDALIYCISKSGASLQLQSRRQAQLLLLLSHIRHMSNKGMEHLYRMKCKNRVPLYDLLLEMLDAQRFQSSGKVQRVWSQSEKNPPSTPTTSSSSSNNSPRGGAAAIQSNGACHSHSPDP
Sequence of AR (gene 367) (P10275 whole entry, looked up): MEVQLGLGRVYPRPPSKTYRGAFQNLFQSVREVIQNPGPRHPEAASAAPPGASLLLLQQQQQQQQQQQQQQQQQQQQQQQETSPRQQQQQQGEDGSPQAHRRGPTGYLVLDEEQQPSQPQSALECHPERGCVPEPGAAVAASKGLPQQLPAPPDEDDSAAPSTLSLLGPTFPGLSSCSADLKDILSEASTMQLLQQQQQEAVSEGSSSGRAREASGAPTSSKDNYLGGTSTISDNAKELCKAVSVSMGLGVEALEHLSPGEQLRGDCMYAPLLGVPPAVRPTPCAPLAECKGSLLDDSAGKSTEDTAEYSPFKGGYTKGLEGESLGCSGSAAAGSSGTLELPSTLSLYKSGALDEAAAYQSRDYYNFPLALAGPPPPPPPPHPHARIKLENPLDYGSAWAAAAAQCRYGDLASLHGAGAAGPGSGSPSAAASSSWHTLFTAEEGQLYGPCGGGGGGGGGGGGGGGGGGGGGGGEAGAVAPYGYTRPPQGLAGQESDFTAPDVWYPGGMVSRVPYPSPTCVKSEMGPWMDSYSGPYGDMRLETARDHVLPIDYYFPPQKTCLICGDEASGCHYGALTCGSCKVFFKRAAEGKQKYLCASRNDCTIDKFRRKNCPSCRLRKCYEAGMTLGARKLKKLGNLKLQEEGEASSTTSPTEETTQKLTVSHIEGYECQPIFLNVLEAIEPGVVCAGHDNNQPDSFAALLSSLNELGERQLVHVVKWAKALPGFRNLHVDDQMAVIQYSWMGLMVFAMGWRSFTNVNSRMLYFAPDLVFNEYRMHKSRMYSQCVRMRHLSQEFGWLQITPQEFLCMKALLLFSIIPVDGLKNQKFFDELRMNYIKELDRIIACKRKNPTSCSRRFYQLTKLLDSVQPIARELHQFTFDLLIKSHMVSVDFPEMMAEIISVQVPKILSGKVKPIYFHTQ

For `COc1ccc2[nH]cc(CCNC(C)=O)c2c1`, the call in assay [1], in [2] and in assay [3] was inactive.
Turning to `CC(=O)C1=C(C)[C@@H]2C[C@@]3(C1)[C@H](C)CC[C@H]3C2(C)C`, the result in [4], in assay [2] and in [5] was inactive. Besides, the AC50 in [1] was 50 µM (active); in assay [3] it was 88.1 µM (active).
Consider `O=C1CCCCCCCCCCCC(=O)OCCO1`, for which the AC50 in assay [4] was 13.2 µM (active); in assay [3] it was 71.8 µM (active).
Take `O=C(O)c1ccccc1O`: the AC50 was 1490 µM (active) in assay [6] and 7090 µM (active) in [7]. The compound was called inactive in assay [2].
In the case of `C#C[C@]1(O)CC[C@H]2[C@@H]3CCc4cc(O)ccc4[C@H]3CC[C@@]21C`, the outcome in [1], in assay [8], in [2], in [5], in assay [14] and in assay [15] was inactive. Also, the AC50 was 0.000281 µM (active) in assay [9]; 0.000273 µM (active) in assay [10]; 30.5 µM (active) in assay [5]; 39.3 pM (active) in [11]; 61.7 pM (active) in assay [12]; 40.3 pM (active) in assay [13].
On to `COc1cc(OC)c2ccc(=O)oc2c1`, for which, in assay [1], the compound was called inactive. The AC50 is 0.94 µM (active) in [2], 0.25 µM (active) in assay [5] and 3.3 µM (active) with AR (gene 367).
Consider `c1coc(CNc2ncnc3nc[nH]c23)c1`, for which the compound was classed as inactive in assay [1], in [2] and in assay [5].
For the compound `CC=CC(=O)C1=C(C)C=CCC1(C)C`, the compound was classed as inactive in assay [1] and in assay [3].
As to `CC/C(=C(\c1ccccc1)c1ccc(OCCN(C)C)cc1)c1ccccc1`, the result in assay [1], in assay [8], in assay [16], in [9], in assay [17] and in assay [5] was inactive. Besides, the compound was called inactive in assay [14] and in assay [15]. The AC50 in assay [8] was 31.1 µM (active); in assay [2], 10.4 µM (active); in [5] it was 11 µM (active); in [3], 17.7 µM (active) [middle of 5 runs].
Regarding `OCC=Cc1ccccc1`, the compound was classed as inactive in assay [1], in assay [2] and in assay [5].
For the compound `O=C(OCc1ccccc1)c1ccccc1O`, the call in assay [1], in [2] and in assay [5] was inactive. Further, the AC50 in assay [3] is 94.3 µM (active).
As for `CCCCCCCCCO`, the compound was called inactive in [2].
For the compound `CC(C)(C)c1cccc(O)c1`, the compound was classed as inactive (in assay [1]; in assay [2]; in assay [5]; in the assay with AR (gene 367)).
For `CCc1cccc(O)c1`, the outcome in [2], in [5] and in [3] was inactive.
`CC(C)N(c1ccccc1)C(C)C`: the compound was classed as inactive in assay [2] and in [5].
Consider `Cc1cccc(O)c1`, for which the result in assay [2] and in assay [5] was inactive.
Turning to `CCCCCCCCCOS(=O)(=O)O`, the compound was called inactive in [2] and in assay [5].
For `CCC(C)C1CCCCC1=O` (stereo unspecified), the call in assay [2], in [5] and in [3] was inactive.
As for `C=CC(C)CCCC(C)(C)O` (stereo unspecified), the compound was called inactive in assay [2].
